HCV inh – HCV inhibition; actives 3.4% (n = 340,000); AID 651820; Huh7.5.1 HCVcc-Cre infection, luciferase reporter, 44 h; Potency, µM (series often up to 41.8 µM), for inactives: at the highest dose activity change, negative = inhibition, usual class: inhibitors; active = well fitted inhibition curve with a large enough effect; inconclusive = small, poorly fitted or top-dose-only effect, or another doubt; inactive = no such curve, though single readings can be large or run the other way; also: potency is read from the fitted curve at half-maximal effect; % is scaled to controls: 0 for no effect and ±100 for the full control effect
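Whole-lifecycle infectious HCVcc-Cre system; cells 1,000/well, compound then virus (~0.5 moi) added 4 h after plating, 44 h culture. Luciferase read 15 sec following 15 min substrate incubation, room temp.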
MARV entry inh – Marburg virus entry inhibition | Marburg virus pseudotyped entry inhibition, cell reporter | Potency, µM (top dose mostly 37.8 µM), without a hit: top-dose activity change, negative = inhibition, actives largely listed as inhibitors | actives 1.8% (n = 300,000) | AID 540276; calls by dose curve; tested in HEK293 cells; also: potency is read from the fitted curve at half-maximal effect; % is scaled to controls: 0 for no effect and ±100 for the full control effect
LASV entry inh – blocks Lassa virus binding to or entry into cells; actives 1.2% (n = 300,000); Lassa virus pseudotype entry inhibition, cell reporter; Potency, µM (top dose mostly 37.9 µM), for inactives: at the highest dose activity change, negative = inhibition, actives largely listed as inhibitors; calls by dose curve; tested in HEK293 cells; also: potency is read from the fitted curve at half-maximal effect; % is scaled to controls: 0 for no effect and ±100 for the full control effect; nearly all actives have a fitted effect of over 50% in size
SARS PLpro yeast – SARS-CoV PLP inhibition in yeast. AID 485353. S. cerevisiae expressing SARS-CoV PLpro, growth rescue. Potency, µM (highest dose often 32.9 µM), inactives show at the top dose activity, positive = growth rescue, hits mostly activators. actives 0.19% (n = 330,000); calls by dose curve; also: potency is read from the fitted curve at half-maximal effect; 0% is about no effect; nearly all actives have a fitted effect of over 55% in size
FMDV antiviral – antivirals against foot and mouth disease virus | Potency, µM (titrated, usually from 57.9 µM), without a hit: at the top dose activity change, negative = inhibition, most hits filed as inhibitors | FMDV antiviral cell-based qHTS | AID 1159524 | actives 1.2% (n = 410,000); calls by dose curve; tested in HEK293T cells; also: read-out not given here; potency is read from the fitted curve at half-maximal effect; % is scaled to controls: 0 for no effect and ±100 for the full control effect; nearly all actives have a fitted effect of over 45% in size
HCMV antiviral – blocks human cytomegalovirus replication; activity change, negative = inhibition, % at 57.5 µM; HFF cells, HCMV-luciferase reporter, 72 h; active compounds read low; actives 4.5% (n = 410,000); AID 1259415; in the data active = activity change below about -60%; inconclusive = no clear call, values can overlap the other calls; inactive = above about -39%; also: % is scaled to controls: 0 for no effect and ±100 for the full control effect
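Luciferase read-out from HCMV-luciferase-infected HFFs (MOI 1 PFU/cell) 72 h post infection at 37C; compounds added after 16 h cell attachment; activity normalized between buffer-only basal and Salinomycin (10uM) inhibitor controls.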
* = called active by the depositor; ? = inconclusive; · = not tested or not shown; + = active, no number; ! = a repeat was not active; [ ] = another dose, or the depositor's remark. This is a sample that favours compounds with a hit; in the whole collection about 8% have one here.

SMILES	HCV inh	MARV entry inh	LASV entry inh	SARS PLpro yeast	FMDV antiviral	HCMV antiviral
CNC(=O)CSc1nc2c(c(=O)n(C)c(=O)n2C)n1Cc1ccc(C)cc1	0.63µM*	1%	-15%	11%	·	63
NC(=O)[C@H]1CC2(CC(c3cccc(NC(=O)COc4ccc(Cl)cc4)c3)=NO2)CN1C(=O)Cc1ccc([N+](=O)[O-])cc1 (some centres undefined)	1.6µM*	·	·	2%	?	-78*
NC(=O)N/N=C\c1cc(Br)ccc1O	17%	2%	18%	10%	0%	19
N#Cc1cc2c(nc1SCC(=O)Nc1ccc(Cl)c(C(F)(F)F)c1)C1CCN2CC1	·	?	0%[46.1 µM]	·	0%	-68*
Cn1nc(-c2ccc(C(=O)Nc3ccc(OC(F)(F)F)cc3)cc2)c2ccccc2c1=O	·	·	-2%[46.1 µM]	·	14µM*	-33
CCCCn1c(=NC(=O)c2cc3ccccc3o2)c(C(=O)OCC)cc2c(=O)n3ccccc3nc21	·	?	-3%[46.1 µM]	·	33%	0
COc1ccc(C(=O)NCC(=O)N2CC=C(c3ccccc3)CC2)cc1OC	?	·	·	2%	?	2
Cc1ccc(N=c2ssnc2Cl)cc1	10%	-24%	?	-45%	-17%	-20
C#C[C@]1(O)CC[C@H]2[C@@H]3CCC4=Cc5oncc5C[C@]4(C)[C@H]3CC[C@@]21C	7%	·	·	·	40µM*	9
Cc1occc1C(=O)NNC(=O)c1ccc(S(=O)(=O)N(C)C)cc1	-11%	?	4%	-1%	8%	?
Cc1ccc(NC(=O)Nc2ccc([N+](=O)[O-])cc2)nc1	-1%	-15%[46.1 µM]	?	-2%	34%	-70*
O=C(Nc1ccc(F)cc1)c1cc(S(=O)(=O)N2CCCCC2)cs1	?	?	?	-2%	?	-84*
Cc1ccc(C)c(NC(=O)CN(Cc2ccccc2)S(=O)(=O)c2ccc3nc(C)sc3c2)c1	·	·	-2%[46.1 µM]	·	-17%	-20
O=C(CN1C(=O)C(c2ccc(F)cc2)=NC12CCCC2)Nc1ccc(F)cc1	2.5µM*	·	·	1%	?	-78*
C=CCc1ccc(OCCCCNC(C)CC)c(OC)c1 (centres undefined)	8.9µM*	?	-13%	-6%	-8%	-21
CCN1CCC(N(Cc2ccc3c(c2)OCO3)C(=O)Nc2cc(Cl)ccc2C(=O)OC)CC1	·	·	?	·	-24%	-80*
O=[N+]([O-])c1ccc(N2N=C(c3ccccc3)CC2c2ccccc2O)cc1 (centres undefined)	·	·	·	-14%	·	-63*
Cc1ccc(N2CC(C(=O)Nc3ccccc3OC(F)F)CC2=O)cc1 (centres undefined)	-12%	·	·	1%	7%	0
CC1(C)O[C@@H]2[C@H](O1)[C@@H](COS(=O)(=O)O)O[C@H]2n1cnc2c(N)ncnc21	4%	·	·	-11%	·	·
COC(=O)[C@@H]1CCCN1Cc1ccc2c(c1)CN(Cc1coc3ccc(C)cc3c1=O)CCO2	·	·	·	·	-9%	·
CC(C)Cc1nnc(NC(=O)CCC(=O)N2CCN(Cc3ccc(F)cc3)CC2)s1	22µM*	·	·	4%	0%	-29
CCc1cccc(C)c1NC(=O)CSc1nc2ccccc2nc1Cc1ccccc1	·	·	0%[46.1 µM]	·	-10%	-68*
O=S(=O)(O)c1cccc2c(N=Nc3ccc(O)c4ncccc34)cccc12	?	2%	·	?	?	·
O=C(CN1C(=O)c2ccccc2C1=O)NC1CCS(=O)(=O)C1 (centres undefined)	·	·	·	·	9%	2
O=C(CCl)N1CCN(S(=O)(=O)c2ccc3c(c2)OCCCO3)CC1	?	·	·	10%	25µM*	?
SMILES	HCV inh	MARV entry inh	LASV entry inh	SARS PLpro yeast	FMDV antiviral	HCMV antiviral
O=C(CCn1nc(-c2ccccc2)c2ccccc2c1=O)NN1CCOCC1	20%	?	-5%	-1%	-11%	-70*
CCc1nnc(NC(=O)c2cccc(C(=O)Nc3nnc(CC)s3)n2)s1	1.1µM*	?	?	-31%	?	-92*
CCOC(=O)Cn1c(=O)n(C2CCCCC2)c2nc(-c3ccc(OCC)cc3)nc(C(N)=O)c21	·	·	?	·	-3%	1
Cc1cc(=O)oc2cc(OCC(=O)Nc3c(C(C)C)cccc3C(C)C)ccc12	·	·	-5%[46.1 µM]	·	-11%	-25
COc1ccc(-c2cc(C(=O)Oc3ccc(C)c(C)c3)c3ccccc3n2)cc1	·	·	?	·	11%	21
COc1ccc(/C=N/OCC(=O)NC(c2ccccc2)c2ccccc2)c(OC)c1	?	?	2.2µM*	-20%	?	-6
Cc1cc(NC(=O)CN2CCC(O)CC2)nc2c1c(=O)oc1ccccc12	·	20%[46.1 µM]	?	·	-12%	2
CCOC(=O)c1ccc2[nH]c3c(c2c1)CCCC3O (centres undefined)	10µM*	23%[46.1 µM]	-23%	0%	41%	-6
COc1ccc(C(=O)OCC(=O)N2c3ccccc3CC2C)cc1S(=O)(=O)N1CCOCC1 (centres undefined)	·	·	·	·	-16%	-29
Cc1ccc(S(=O)(=O)N2CCCCC2)cc1NC(=O)COC(=O)C1CC1	·	·	·	·	-14%	-31
CCC(=O)NC(NC(=S)Nc1cccc2cccnc12)C(Cl)(Cl)Cl (centres undefined)	?	?	-3%	0%	10%	45
O=C(C[C@@H]1C/C=C/CC[C@H](Cc2ccc(F)cc2)C(=O)OC[C@@H](Cc2ccccc2)NC1=O)N[C@H](CO)Cc1ccccc1	?	·	·	0%	-27%	-99*
Cc1ccc2sc(N(CCCN(C)C)C(=O)c3ccc(S(=O)(=O)N(C)Cc4ccccc4)cc3)nc2c1C	3.5µM*	?	?	-14%	32µM*	-23
COc1ccc(/C=C/C(=O)OCC(=O)c2ccc3c(c2)NC(=O)CO3)c(OC)c1	11µM*	·	·	0%	-22%	?
COc1ccccc1N1CCN(C(=O)COc2cc(C)ccc2C)CC1	-1%	?	?	-8%	-24%	-3
NC(=O)c1cc2ccc(O)cc2oc1=Nc1ccccc1	13%	-3%	?	-11%	4%	-82*
CCCNC(=S)N1CCN(c2nc(-c3ccc(C)cc3)cs2)CC1	13µM*	?	-11%	0%	?	?
Cc1ccccc1/C=N/Nc1ccnc2cc(Cl)ccc12	?	?	?	-62%	?	-69*
CCN(CC)c1ccc(NC(=O)c2cc(C)nc3c2c(C)nn3-c2ccc(C)cc2)c(C)c1	·	·	?	·	-22%	18
CC1CN(C(=O)c2cc(S(=O)(=O)N3CCCC3)ccc2Cl)CC(C)O1 (centres undefined)	5%	·	·	-2%	11%	7
